STAT3 binder – STAT3 binders, primary screen, biochemical, small molecule microarray, single point, set 2; Signal transducer and activator of transcription 3 (Homo sapiens), P40763; His-STAT3 binding, anti-His fluorescence; calls only; 17,000 compounds, 0.2% hits;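 active = compounds whose four printed spots each show fluorescence over background unusually high for their array block, chance value under 7%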
mut p53 SMM – binders of human mutant p53, primary screen, biochemical, small molecule microarray, anti-GST fluorescence; mutant tumor protein p53 (GST-tagged), Homo sapiens; small molecule microarray binding; 17,000 compounds, 0.4% hits; AID 624136, 2012; calls only;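 active = compounds whose four printed spots each glow above background more than chance allows, each with a p-value under 7%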
NFkB binder – binders of NF-kB p50 subunit, primary screen, biochemical, small molecule microarray, anti-His fluorescence. Nuclear factor NF-kappa-B p105 subunit (Homo sapiens), P19838. anti-His fluorescence binding. calls only. 17,000 compounds, 1.3% hits. AID 624139, 2012;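 active = spot fluorescence over background significantly raised, with a chance value under 7% in all four replicate spots of the compound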;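 also: probe protein is his-tagged human p50 processed subunit at 1 µg/ml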
Target sequence (P19838 1-433 limits assumed): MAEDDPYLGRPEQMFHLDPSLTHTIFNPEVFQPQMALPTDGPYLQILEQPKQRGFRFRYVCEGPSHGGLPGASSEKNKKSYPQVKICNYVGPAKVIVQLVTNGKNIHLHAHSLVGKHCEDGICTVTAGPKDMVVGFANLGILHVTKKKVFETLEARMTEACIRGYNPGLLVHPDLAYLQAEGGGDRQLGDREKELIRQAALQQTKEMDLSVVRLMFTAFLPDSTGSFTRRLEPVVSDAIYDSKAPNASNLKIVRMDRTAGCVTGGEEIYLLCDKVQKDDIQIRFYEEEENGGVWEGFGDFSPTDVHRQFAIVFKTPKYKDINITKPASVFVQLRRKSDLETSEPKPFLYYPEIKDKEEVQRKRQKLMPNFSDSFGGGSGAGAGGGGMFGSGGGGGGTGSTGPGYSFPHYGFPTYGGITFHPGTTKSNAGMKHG
c-Myc SMM – binders of human c-Myc, primary screen, biochemical, small molecule microarray, anti-His fluorescence; calls only; Myc proto-oncogene protein (Homo sapiens), P01106; AID 624141, 2012; 17,000 compounds, 1.5% hits; His-c-Myc binding;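 active = spot fluorescence over background with P-value below 7% in all four replicate spots, showing protein binding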
Calls only; n = inactive; + = active, no number. Hits are enriched below; roughly 2.4% of the tested compounds scored in any of these assays.

SMILES | STAT3 binder | mut p53 SMM | NFkB binder | c-Myc SMM
O=C1Nc2cc(Cl)c(Cl)cc2N2CCNCC12 (stereo not given) | n | n | n | n
CO[C@H]1[C@@H](O)[C@@H](C)O[C@@H](OC2CCC3(C)C(CC[C@@H]4[C@@H]3CCC3(C)C(C5=CC(=O)OC5)C(O)CC43O)C2)[C@@H]1O (stereo not given in full) | n | n | n | n
COC1CC(OC2CCC3(C)C(CCC4(O)C3CC(OC(=O)c3ccccc3)C3(C)C(O)(C(C)=O)CCC43O)C2)OC(C)C1OC1CC(OC)C(OC2OC(C)C(O)C(OC)C2O)C(C)O1 (stereo not given) | n | n | + | +
CC[C@@H](CO)NC(=O)[C@@H]1C=C2c3cccc4c3c(cn4C)C[C@H]2N(C)C1 | n | n | n | +
